Test results from PubChem BioAssay AID1159580 (chemical genetic matrix, 2015).
Values joined by “and” are separate entries in the source; they are usually repeats but may differ in a detail not shown here. Equal entries are not always repeated. The whole screen tested about 5,500 compounds, of which about 2,000 (36%) were called active. About 18% were inconclusive and are not listed. Rule as the data show it: active = normalized growth mostly below about 0.91 (no sharp cut-off); inconclusive = no clear call, values can overlap the other calls; inactive = mostly above about 0.92. The list shows a part of the results.

Experiment: chemical genetic growth profiling, strain panel (AID 1159580);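 also: tested at 20 µM; growth read once vehicle control cultures reached saturation at 30 °C; 1 = growth at the plate median or of vehicle wells; lower values mean less growth of the strain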
Settings: S. cerevisiae deletion strains, growth OD

Measured: normalized growth

c1ccc2c(c1)CCCC2C1=NCCN1 (centres undefined)
inactive: locus YAL013W, strain DEP1, active compounds read low 1.01 and 1 | locus YAL021C, strain ccr4, active compounds read low 1.02 | locus YAL026C, strain drs2, active compounds read low 1.02 | locus YAL030W, strain snc1, active compounds read low 1.02 | locus YAL040C, strain CLN3, active compounds read low 1.05 | locus YBL061C, strain skt5, active compounds read low 1.02 | locus YBR009C, strain hhf1, active compounds read low 1.03 | locus YBR021W, strain FUR4, active compounds read low 1.05 | locus YBR023C, strain chs3, active compounds read low 1.02 | locus YBR171W, strain sec66, active compounds read low 1.03 | locus YBR229C, strain ROT2, active compounds read low 1.01 | locus YBR231C, strain swc5, active compounds read low 1.02 | locus YBR279W, strain paf1, active compounds read low 1.01 | locus YCL011C, strain gbp2, active compounds read low 1.02 | locus YCL016C, strain dcc1, active compounds read low 1.02 | locus YCL029C, strain bik1, active compounds read low 0.995 | locus YCL061C, strain MRC1 (second series), active compounds read low 1.01 | locus YCL069W, strain vba3, active compounds read low 1.02 | locus YCR088W, strain abp1, active compounds read low 1.02 | locus YDL005C, strain med2, active compounds read low 1.02 | locus YDL035C, strain GPR1, active compounds read low 1.02 | locus YDL040C, strain nat1, active compounds read low 1.02 | locus YDL074C, strain BRE1, active compounds read low 1.01 | locus YDL101C, strain DUN1, active compounds read low 1.01 | locus YDL134C, strain PPH21, active compounds read low 1.01 | locus YDL185W, strain tfp1, active compounds read low 0.993 | locus YDL192W, strain arf1, active compounds read low 1 | locus YDR001C, strain nth1, active compounds read low 1.01 | locus YDR069C, strain doa4, active compounds read low 1 | locus YDR101C, strain arx1, active compounds read low 0.995 | locus YDR137W, strain rgp1, active compounds read low 1.03 | locus YDR150W, strain NUM1, active compounds read low 1.01 | locus YDR159W, strain sac3, active compounds read low 1.02 | locus YDR162C, strain NBP2, active compounds read low 1.02 | locus YDR195W, strain ref2 1.01 | locus YDR297W, strain sur2, active compounds read low 1.03 | locus YDR318W, strain mcm21, active compounds read low 1.01 | locus YDR334W, strain swr1, active compounds read low 1.02 | locus YDR335W, strain msn5, active compounds read low 1.03 | locus YDR363W, strain ESC2, active compounds read low 1.02 | locus YDR388W, active compounds read low 1.01 | locus YDR392W, strain spt3, active compounds read low 1.03 | locus YDR502C, strain sam2, active compounds read low 0.991 | locus YEL003W, strain gim4, active compounds read low 1.02 | locus YEL037C, strain rad23, active compounds read low 1.03 | locus YEL061C, strain CIN8 (second series), active compounds read low 1.02 | locus YEL061C, strain CIN8, active compounds read low 1.01 | locus YER002W, strain NOP16, active compounds read low 0.992 | locus YER015W, strain faa2, active compounds read low 1.02 | locus YER016W, strain bim1, active compounds read low 1.03 | locus YER110C, active compounds read low 1.01 | locus YER111C, strain swi4, active compounds read low 1.03 | locus YER155C, strain BEM2 (second series), active compounds read low 1.04 | locus YER155C, strain BEM2, active compounds read low 1.01 | locus YER167W, strain BCK2, active compounds read low 1.01 | locus YFR010W, strain ubp6, active compounds read low 1.01 | locus YGL078C, strain dbp3, active compounds read low 0.989 | locus YGL086W, strain mad1, active compounds read low 0.998 | locus YGL167C, strain pmr1, active compounds read low 1.04 | locus YGL173C, strain kem1, active compounds read low 1.02 | locus YGL227W, strain vid30, active compounds read low 1.03 | locus YGL240W, strain doc1, active compounds read low 1.03 | locus YGL248W, strain PDE1, active compounds read low 1.01 | locus YGL253W, strain hxk2, active compounds read low 1.03 | locus YGR135W, strain pre9, active compounds read low 0.987 | locus YGR229C, strain SMI1, active compounds read low 1.02 and 1.03 | locus YGR252W, strain gcn5, active compounds read low 0.971 | locus YHR013C, strain ard1, active compounds read low 1.05 | locus YHR027C, strain rpn1, active compounds read low 1.01 | locus YHR030C, strain SLT2, active compounds read low 1.01 and 0.988 | locus YHR079C, strain IRE1 (second series), active compounds read low 1.01 | locus YHR079C, strain IRE1, active compounds read low 0.976 | locus YHR094C, strain hxt1, active compounds read low 1 | locus YHR129C, strain ARP1, active compounds read low 1.01 | locus YHR142W, strain chs7, active compounds read low 1.02 | locus YHR200W, strain rpn10, active compounds read low 0.997 | locus YIL066C, strain RNR3, active compounds read low 1.01 | locus YIL073C, strain SPO22, active compounds read low 1.02 | locus YIL125W, strain kgd1, active compounds read low 0.958 | locus YIR030C, strain dcg1, active compounds read low 0.999 | locus YJL092W, strain hpr5, active compounds read low 1.02 | locus YJL095W, strain BCK1 (second series), active compounds read low 1.02 | locus YJL095W, strain BCK1, active compounds read low 1 and 0.971 | locus YJL115W, strain asf1, active compounds read low 1.01 | locus YJL129C, strain trk1, active compounds read low 1.02 | locus YJL134W, strain LCB3, active compounds read low 1.01 | locus YJL154C, strain vps35, active compounds read low 1.02 | locus YJL164C, strain tpk1, active compounds read low 1.02 | locus YJL166W, strain qcr8, active compounds read low 1.02 | locus YJL168C, strain set2, active compounds read low 1 | locus YJL187C, strain SWE1 (second series), active compounds read low 1.02 | locus YJR043C, strain POL32, active compounds read low 1.01 | locus YJR066W, strain TOR1, active compounds read low 0.945 | locus YJR075W, strain HOC1, active compounds read low 1.01 and 0.998
